Assay results: PubChem BioAssay (NCI)
Compounds without any hit were thinned out: in the full panel of roughly 83,000, 20% have a hit.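 Values shown are percent growth following 48 h exposure of cells in 96-well plates to a single concentration of compound; below 10 was considered active.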 Values without a mark were called inactive. The source made the active and inactive calls.

Experiments:
Assay in all cases: NCI-60 one-dose screen, 48 h (100 = growth as untreated, 0 = no growth, -100 = all killed)
Conditions in all cases: 10 µM unless noted
SK-MEL-2 melanoma = system: SK-MEL-2 melanoma
EKVX NSCLC = system: EKVX NSCLC
SN12C renal = system: SN12C renal
UO-31 renal = system: UO-31 renal
TK-10 renal = system: TK-10 renal
CAKI-1 renal = system: CAKI-1 renal
A498 renal = system: A498 renal
CCRF-CEM leukemia = system: CCRF-CEM leukemia
MOLT-4 leukemia = system: MOLT-4 leukemia
ACHN renal = system: ACHN renal

| Structure (SMILES) | growth (SK-MEL-2 melanoma) | growth (EKVX NSCLC) | growth (SN12C renal) | growth (UO-31 renal) | growth (TK-10 renal) | growth (CAKI-1 renal) | growth (A498 renal) | growth (CCRF-CEM leukemia) | growth (MOLT-4 leukemia) | growth (ACHN renal) |
| --- | --- | --- | --- | --- | --- | --- | --- | --- | --- | --- |
| O=C(NCc1ccc(F)cc1)C1CN(c2ccc(Cl)cc2)N(c2ccc(Cl)cc2)C1=O (centres undefined) | 64.6% | 74.8% | 83% | 51% | 100% | 57.6% | 39.8% | 61.8% | 37.1% |  |
| CCC(C)[C@H]1O[C@]2(CC[C@@H]1C)C[C@@H]1C[C@@H](C/C=C(\C)[C@@H](OC3C[C@H](OC)C(O[C@H]4C[C@H](OC)[C@@H](O)[C@H](C)O4)[C@H](C)O3)[C@@H](C)/C=C/C=C3\CO[C@@H]4[C@H](O)C(C)=C[C@@H](C(=O)O1)[C@]34O)O2 (some centres undefined) | -9.26% (active) |  | 14.6% | 9.45% (active) | 30.2% | -15.1% (active) | -23.7% (active) | 25.9% |  | -66.3% (active) |
| Cn1c2c(cc(S(=O)(=O)c3ccccc3)c1=O)CCc1c-2cnn1-c1ccccc1Cl | 105% |  | 97.8% | -16% (active) | 122% | 54.7% | 86.5% | 96.4% | 90.7% | -31% (active) |
| Cc1ccccc1-n1nnc(C(=O)Nc2nc(-c3ccccc3)c(-c3ccccc3)s2)c1C | 89% [50 µM] | 69.8% [50 µM] | 79.2% [50 µM] |  |  | 63.5% [50 µM] | 104% [50 µM] | 63.5% [50 µM] | 67% [50 µM] | 84.6% [50 µM] |
| Cc1nc2cc(Nc3nc(NCCO)nc(Nc4ccc(F)cc4)n3)ccc2n1Cc1ccccc1 | 122% |  | 91.1% | 78.8% | 133% | 100% | 66.2% | 1.93% (active) |  | 98.3% |
| CCN1CCN(c2nc3ccccc3c3c(=O)c4cc(F)ccc4sc23)CC1 | 98.8% | 82.8% | 80.7% |  | 85.2% | 67.9% | 28.9% | 68.5% | 27.9% | 59.4% |
| CN1CCc2cccc3c2C1Cc1ccc(O)c(O)c1-3 (centres undefined) | 117% | 75.4% | 88.4% |  | 129% | 63.4% | 103% | 37.9% |  | 73% |
| O=C(N/N=C(\CS(=O)(=O)c1ccccc1)c1cc2cc(Br)ccc2oc1=O)c1ccccc1 | 105% | 94.2% | 96.1% |  | 108% | 90.6% |  | 131% | 140% | 103% |
| CN1CCC(OC2c3ccccc3CCc3ccccc32)CC1 | 113% | 84.9% | 93.9% |  | 89% | 75.4% | 77.9% | 94.1% | 99.5% | 97.5% |
| COc1ccc(/C=C2\Oc3cc(C)c(Cl)cc3C2=O)cc1OC | 109% | 94% | 95% |  | 112% | 87.2% |  | 87.4% | 91% | 97.9% |
| O=C1/C(=C/c2ccc(Cl)cc2)CN(Cc2cn(CCCNc3ccnc4cc(Cl)ccc34)nn2)C/C1=C\c1ccc(Cl)cc1 | -35.2% (active) |  | -80.2% (active) | -98% (active) | -56.6% (active) | -20.4% (active) | -61.3% (active) | -31.2% (active) | -16.7% (active) | -99.3% (active) |
| N#CCCN1CCN(CCC#N)C1=S | 93.4% | 102% | 95.2% |  | 98.1% | 86.4% | 87.9% | 111% | 103% | 102% |
| CCCCCCCCCCCCSC1=CC(=O)C=CC1=O | 90.1% |  | 55.1% | 52.8% | 118% | 52.6% | 107% | -10% (active) | -0.985% (active) | 81% |
| CCN(c1ccc(C(=O)N2CCN(c3ccccc3)CC2)cc1)S(C)(=O)=O | 100% |  | 103% | 90.2% | 88.7% | 96.3% | 87.9% | 100% | 95.8% | 109% |
| Clc1ccc(C2=NN(c3ccccc3)[C@H](c3cn(-c4ccccc4)nc3-c3ccccc3)C2)cc1 | 97.7% | 94.9% | 103% |  | 114% | 99.9% | 109% | 116% | 93.6% | 103% |
| CSc1nnc(-c2sc3nnc(-c4ccccc4)c(-c4ccccc4)c3c2O)o1 | 102% | 77.5% | 75.7% |  | 100% |  |  | 47.4% | 61.8% |  |
| COc1cccc(OC(=O)c2ccccc2)c1OC(=O)c1ccccc1 | 57.6% | 95.4% | 76.7% |  | 87.7% | 75.2% | 88.9% | 87.6% | 79.5% | 98.3% |
| COc1cccc(-c2ccc3c(c2)C2CCN(Cc4ccccc4)C3C2)c1 (centres undefined) | 61.5% |  | 90.4% | 51.6% | 92.4% | 78.4% | 65% | 63.8% | 68.8% | 93.2% |
| CCN(CC)CCCNc1ccc(C)c2sc3ccccc3c(=O)c12 | 94% | 87.9% | 40.5% | 44.7% |  | 64.6% |  | 21.8% | 15.3% |  |
| CCCCCCCC/C=C\CCCCCCCCOc1cccc(CC(=O)NCC[N+](C)(C)C)c1 | 106% | 92.6% | 69.7% |  | 68.6% | 71.2% |  | 78% | 92.9% | 93.4% |
| Cc1nn(-c2ccccc2)c2nc3nc4c(c(N)c3c(-c3ccc(Cl)cc3)c12)CCCC4 | 98.3% |  | 96.3% | 84.4% | 112% | 90.5% | 97.2% | 92.5% | 97% | 81.8% |
| COC(=O)c1c2c(c(C)[n+]([O-])c1C)C(=O)C=C(NCc1ccc(F)c(Cl)c1)C2=O | -42.8% (active) | -63.3% (active) | -85.7% (active) |  | 21.2% |  |  | -2.7% (active) | -35.6% (active) | -38.4% (active) |
| CCOc1ccc(/C=N\N2CCCCCC2)cc1OCC | 103% | 76.8% | 82.7% |  | 97.7% | 90.8% |  | 102% | 106% | 88.7% |
| CC1SC(c2ccc(Cl)cc2)N(CCc2cccs2)C1=O (centres undefined) | -72.8% (active) | -12.5% (active) | -75.6% (active) |  | -16.5% (active) | -33.6% (active) | -13.7% (active) | 10.1% | -4.19% (active) | -6.58% (active) |
| CN(C)c1ccc(/C=C(\C#N)c2cc3ccccc3n2C)cc1 | 54.7% | 41.6% | 38.7% | 51.7% |  | 30.7% | -9.38% (active) | 19.1% | 21.6% |  |
| Cc1ccc(S(=O)(=O)c2ccc3[nH]c(=O)[nH]c(=O)c3c2)cc1 | 100% | 122% | 97.7% |  | 93.8% | 97.1% | 102% | 91.4% | 94.6% | 109% |
| CC(=O)Nc1ccc(S(=O)(=O)N/N=C\c2ccc(Cl)c(Cl)c2)cc1 | 90.6% | 99.7% | 99.1% |  | 93.2% | 91.5% | 72.7% | 92.8% | 100% | 98.5% |
| O=C(CCCCCCC(=O)Nc1ccc2c(c1)/C(=C/c1ccc[nH]1)C(=O)N2)NO | 37% |  | 12.2% | 6.77% (active) | 5.62% (active) | 2.67% (active) | -59.3% (active) | 6.86% (active) | 4.16% (active) | 4.49% (active) |
| COc1ccc(-n2ncc3c2ccc2cc(S(=O)(=O)c4ccccc4)c(=O)n(C)c23)cc1 | 96.3% |  | 101% | 94.4% | 86.3% | 89.3% | 70.5% | 96.6% | 103% | 75.4% |
| Brc1ccccc1Nc1ccc2nnc(-c3ccncc3)n2n1 | 98% |  | 101% | 82.1% | 114% | 87.1% | 101% | 85% | 92.6% | 97% |
